# “And” between values parts separate entries of the source, which are not always exact repeats. Equal values may be shown once. The campaign covered roughly 310,000 compounds. About 1,000 (0.32%) were called active. The list is a sample of the results. Entries with a potency or affinity are not part of this list. Unmarked numbers belong to inactive results. The rule behind the calls is not given here.
# Assay: PhoP regulon inhibitors, Salmonella typhi PhoP promoter GFP reporter, confirmatory (AID 1850);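 note: 0% = induced wells with vehicle and 100% = uninduced wells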
# Settings: fluorescence, 4 h, at 50 µM, active compounds read high
row,SMILES,inhibition
1,CN(Cc1ccccc1)C(=O)c1cccnc1,-2.03%
2,CCOC(=O)c1ccc(NC(=O)c2cn(-c3ccccc3)nc2-c2ccncc2)cc1,3.68%
3,CN(C)[C@@H]1C(=O)C(C(N)=O)=C(O)[C@@]2(O)C(=O)C3=C(O)c4c(O)ccc(Cl)c4[C@@](C)(O)[C@H]3C[C@@H]12,4.13%
4,CN(C)[C@@H]1C(=O)C(C(N)=O)=C(O)[C@@]2(O)C(=O)C3=C(O)c4c(O)cccc4[C@@](C)(O)[C@H]3[C@H](O)[C@@H]12,5.02%
5,CN(C)[C@@H]1C(=O)C(C(N)=O)=C(O)[C@@]2(O)C(=O)C3=C(O)c4c(O)cccc4[C@@](C)(O)[C@H]3C[C@@H]12,-2.82%
6,CN(C)[C@@H]1C(=O)C(C(=O)NCN2CCCC2)=C(O)[C@@]2(O)C(=O)C3=C(O)c4c(O)cccc4[C@@](C)(O)C3CC12 (stereo partly drawn),-8.43%
7,COC(=O)C1=C(C)N(Cc2ccco2)C(=O)N[C@H]1c1ccccc1,-5.63%
8,Cc1cccc(OCc2nnc(SCC(=O)c3ccccc3)o2)c1,5.39%
9,O=C(c1ccc(-n2cncn2)c([N+](=O)[O-])c1)N1CCN(S(=O)(=O)c2c(F)cccc2F)CC1,-3.76%
10,O=C(N/N=C/c1cccc(C(F)(F)F)c1)c1ccccc1O,1.04%
11,O=C(Nc1ccccc1F)Oc1cccc(OC(=O)Nc2ccccc2F)c1,5.4%
12,CS(=O)(=O)Nc1ccc(C(=O)Nc2ccc(S(=O)(=O)N3CCCC3)cc2)cc1,-7.4%
13,O=C1Nc2ccc(S(=O)(=O)N3CCCC3)c3cccc1c23,-4.45%
14,CC(=O)c1ccc(N=Nc2ccc(N(C)C)cc2)cc1,6.87%
15,CCN(CC(=O)NCCN1CCOCC1)S(=O)(=O)c1ccc(F)cc1,5.57%
16,C/C(=N\NC(=O)C(O)c1ccccc1)c1ccc(Cl)s1 (stereo not drawn),-5.86%
17,CN(C)C(=S)NC(=O)c1cccc(Cl)c1,-16.5%
18,O=C(Nc1ccc(C(=O)O)cc1)/C(=C\C=C\c1ccccc1)NC(=O)c1cccc(Br)c1,9.6%
19,Cc1cc(C)n(/N=C/c2cccc([N+](=O)[O-])c2)c(=O)c1,-0.547%
20,Cc1cc(C)n(/N=C/c2c[nH]c3ccccc23)c(=O)c1,2.25%
21,Cc1cc(C)n(/N=C/c2ccccc2O)c(=O)c1,-10.2%
22,O=[N+]([O-])c1ccc(O)c(/C=N/n2cnnc2)c1,16.7%

row,SMILES,inhibition
1,C/C1=C\CCC2C(/C=C(\C)CC1)OC(=O)C2CN1CCCCC1 (stereo not drawn),5.15%
2,CCOc1ccccc1NC(=O)C1CCN(S(=O)(=O)c2cccc3cccnc23)CC1,14.7%
3,CCOC(=O)c1nnn(-c2nonc2-n2cccc2)c1CN1CCCCC1,-6.4%
4,O=C(O)/C=C/c1ccccc1Oc1ccc(Cl)cc1Cl,4.42%
5,Nc1cc(C(=O)O)c(Oc2ccc(Cl)cc2Cl)cc1C(=O)O,-3.01%
6,COc1cc(C)ccc1NC(=O)c1ccc(S(=O)(=O)N2CCOCC2)cc1,-3.12%
7,c1ccc(C(c2ccccc2)N2CCN(Cc3nc(-c4cnccn4)no3)CC2)cc1,-8.94%
8,O=c1c([N+](=O)[O-])c(N2CCCCCC2)c2ccccc2n1-c1ccccc1,4.43%
9,CCn1cc(C(=O)O)c(=O)c2cc(F)c(N3CCN(S(=O)(=O)c4ccc(NC(=O)OC)cc4)CC3)cc21,3.45%
10,CCn1cc(C(=O)O)c(=O)c2cc(F)c(N3CCN(C(=S)NC(=O)c4ccc(OC)cc4)CC3)cc21,-3.45%
11,CCn1cc(C(=O)O)c(=O)c2cc(F)c(N3CCN(S(=O)(=O)c4ccc(Br)cc4)CC3)cc21,2.97%
12,O=C(O)c1cc(CN2CCOCC2)oc1-c1ccccc1,2.28%
13,Cc1ccc(C(=O)C(C)OC(=O)Cn2cnc3c2c(=O)n(C)c(=O)n3C)cc1 (stereo not drawn),2.25%
14,COc1cc(CNc2cccc(C(=O)O)c2)cc(Br)c1OCC(=O)NC(C)(C)C,-9.24%
15,COC(=O)c1cc(CN2CCN(c3ccccc3C)CC2)ccc1O,-3.53%
16,Cc1ccc(-c2cc(=O)c3ccccc3[nH]2)cc1,10.7%
17,COc1ccc(Cc2nc3ccccc3n2CC(=O)N/N=C/c2ccc(C)cc2O)cc1OC,-7.1%
18,C/C(=N\NC(=S)NCc1ccccc1)c1ccc(Cl)s1,9%
19,Cc1cc(C)n(-c2nncn2/N=C/c2ccccc2F)n1,-6.07%
20,O=C(Nc1ccccc1C(=O)N1CCOCC1)C1CC(=O)N(C2CCCC2)C1 (stereo not drawn),-0.19%
21,COc1ccc([N+](=O)[O-])cc1C(=O)NCCOc1ccc(Cl)cc1,-0.6%
22,CC(NCC(O)COC1CCC(C(C)(C)C)CC1)c1ccccc1 (stereo not drawn),0.36%

row,SMILES,inhibition
1,COc1ccc(C2/C=C\CN(Cc3ccncc3)CC(=O)N2Cc2ccc(F)cc2)cc1 (stereo not drawn),-5.33%
2,COc1ccc(Cl)cc1C(=O)NCC(C)C,-5.89%
3,O=C(CCC(=O)N1CCCCC1)Nc1nnc(C2CCCCC2)s1,8.14%
4,CCCN1C(=O)/C(=C/c2cc(C)n(C)c2C)SC1=Nc1ccc(OC)cc1,0.64%
5,CNC(=O)CC1C(=O)N(c2ccc(Cl)cc2)C(=S)N1CCc1ccc(OC)c(OC)c1 (stereo not drawn),-0.64%
6,O=C(NC1CCCC1)c1ccc(S(=O)(=O)N2CCOCC2)cc1,-6.82%
7,CCCCSCc1nc2ccccn2c1Br,0.1%
8,CCn1cc(C(=O)O)c(=O)c2cc(F)c(N3CCN(C(=S)NC(=O)c4ccc(F)cc4)CC3)cc21,9.94%
9,CCn1cc(C(=O)O)c(=O)c2cnc(N3CCN(C(=S)NC(=O)c4ccc(Br)cc4)CC3)nc21,5.97%
10,CCn1cc(C(=O)O)c(=O)c2cc(F)c(N3CCN(S(=O)(=O)c4ccc5c(c4)OCCO5)CC3)cc21,9.21%
11,CCCOc1ccc(C(=O)NC(=S)N2CCN(c3cc4c(cc3F)c(=O)c(C(=O)O)cn4CC)CC2)cc1,15.1%
12,CC(=O)N1CCN(c2cc3c(cc2F)c(=O)c(C(=O)O)cn3C2CC2)CC1,0.5%
13,CCn1cc(C(=O)O)c(=O)c2cc(F)c(N3CCN(C(=S)NC(=O)c4ccc(F)c(F)c4)CC3)cc21,1.24%
14,COc1ccc(NC(=O)C2CCCN(S(=O)(=O)c3ccccc3)C2)c(OC)c1 (stereo not drawn),0.45%
15,O=C1C2CCCN2C(c2cccnc2)N1c1nccs1 (stereo not drawn),0.12%
16,CCOc1cc(C(=O)Nc2nnc(S(=O)(=O)N3CCOCC3)s2)cc(OCC)c1OCC,-12.6%
17,CCc1ccc(NC(=O)COC(=O)/C(=C/c2ccccc2OC)c2ccccc2)cc1,-5.82%
18,CCn1c(C)nnc1SCC(=O)Nc1ccc2c(c1)OCCO2,11.2%
19,Cc1onc(-c2ccccc2)c1C(=O)N1CCC(CO)(Cc2ccccc2)CC1,-9.9%
20,CCC(=O)Nc1ccc2c(c1)nc(CCN1CCCCC1)n2C,0.58%
21,Nc1nc(Cl)nc2c1ncn2[C@@H]1O[C@H](CO)[C@@H](O)[C@H]1O,19.8% and 8.46%
22,NC(=O)c1ncn([C@@H]2O[C@H](CO)[C@@H](O)[C@H]2O)c1O,4.75%

row,SMILES,inhibition
1,Nc1ccn([C@@H]2O[C@H](CO)[C@@H](O)[C@@H]2O)c(=O)n1,1.39% and -1.71%
2,Nc1ccn([C@@H]2O[C@H](CO)[C@@H](O)C2O)c(=O)n1 (stereo partly drawn),6.26%
3,Nc1nc(F)nc2c1ncn2[C@@H]1O[C@H](CO)[C@@H](O)[C@@H]1O,-2.76%
4,Nc1cnn(C2OC(CO)C(O)C2O)c(=O)n1 (stereo not drawn),2.98%
5,Cc1ccc(Cn2nnnc2CN2CCC(n3nnc4cc(C)ccc43)CC2)cc1,-8.85%
6,CCOC(=O)c1ccc(CNC(=O)c2n[nH]c(=O)c3ccccc23)o1,-3.19%
7,O=C(Nc1cccc(-c2nc3ccccc3s2)c1)c1ccc2c(c1)OCO2,-3.82%
8,COc1ccc(N=C2SCC(c3ccc([N+](=O)[O-])cc3)=NN2CCO)cc1,7.19%
9,O=C(CN1CCN(S(=O)(=O)c2ccc(Br)cc2)CC1)N/N=C/c1ccco1,-9.02%
10,O=C(O)COCC(=O)N1CCN(c2cc(C(F)(F)F)nc3ccccc23)CC1,1.72%
11,CC(=O)NCCC(=O)Nc1nc2c(ccc3ccccc32)s1,9.9%
12,O=C(N/C(=C/c1ccco1)C(=O)N1CCCCCC1)c1ccccc1,2.51%
13,O=C1c2ccccc2C(=O)N1CCCc1c[nH]c2ccccc12,-2.4%
14,O=C(NCc1cccc(C(F)(F)F)c1)C1CCCN(c2cnccn2)C1 (stereo not drawn),3.94%
15,Cc1ccc2[nH]c3c(N4CCN(Cc5ccccc5)CC4)ncnc3c2c1,11.1%
16,Cc1ccc2c(c1)[nH]c1c(N3CCN(Cc4ccccc4)CC3)ncnc12,6.98%
17,Cc1ccc(NC(=O)c2ccc3snnc3c2)cc1,-2.31%
18,COc1ccccc1N1CCN(C(=O)CN2C(=O)c3ccccc3S2(=O)=O)CC1,-8.97%
19,Cc1cccc(NC(=S)N(C)C)c1C,17.9%
20,Cc1cc(Nc2ccccc2O)c2ccccc2n1,6.66%
21,Cc1cc(Nc2ccccc2)nc2cc(O)ccc12,11.4%
22,Cc1cccc(Nc2nc3ccccc3s2)c1C,-1.36%
